Hit rate of the full screen: of about 5,500 compounds, about 2,000 (36%) were called active. About 18% were inconclusive and are not listed. No stated cut-off is given here; in the data, active means normalized growth mostly below about 0.91 (no sharp cut-off); inconclusive means no clear call, values can overlap the other calls; inactive means mostly above about 0.92. The list shows a part of the results.
Assay: chemical genetic growth profiling, strain panel (AID 1159580);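 further: tested at 20 µM; growth read once vehicle control cultures reached saturation at 30 °C; 1 = growth at the plate median or of vehicle wells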
Settings: S. cerevisiae deletion strains, growth OD

Measured: normalized growth

CC(C)c1c(C(=O)c2ccccc2)c(-c2ccccc2)c(-c2ccc(F)cc2)n1CC[C@@H](O)C[C@@H](O)CC(=O)O
inactive: locus YAL030W, strain snc1, stronger effect = lower value 0.94 | locus YBR009C, strain hhf1, stronger effect = lower value 0.924 | locus YBR171W, strain sec66, stronger effect = lower value 0.984 | locus YCL011C, strain gbp2, stronger effect = lower value 0.942 | locus YCL069W, strain vba3, stronger effect = lower value 0.934 | locus YDL005C, strain med2, stronger effect = lower value 0.987 | locus YDL040C, strain nat1, stronger effect = lower value 0.99 | locus YDR001C, strain nth1, stronger effect = lower value 0.957 | locus YDR159W, strain sac3, stronger effect = lower value 0.882 | locus YDR195W, strain ref2 1.04 | locus YDR297W, strain sur2, stronger effect = lower value 0.946 | locus YDR335W, strain msn5, stronger effect = lower value 0.919 | locus YDR392W, strain spt3, stronger effect = lower value 1.01 | locus YEL037C, strain rad23, stronger effect = lower value 0.935 | locus YEL061C, strain CIN8 (second series), stronger effect = lower value 0.955 | locus YER016W, strain bim1, stronger effect = lower value 0.949 | locus YER111C, strain swi4, stronger effect = lower value 0.981 | locus YER155C, strain BEM2 (second series), stronger effect = lower value 0.917 | locus YGL167C, strain pmr1, stronger effect = lower value 1 | locus YGL173C, strain kem1, stronger effect = lower value 0.907 | locus YGL227W, strain vid30, stronger effect = lower value 0.962 | locus YGL240W, strain doc1, stronger effect = lower value 0.981 | locus YJL095W, strain BCK1 (second series), stronger effect = lower value 0.957 | locus YJL115W, strain asf1, stronger effect = lower value 0.953 | locus YJL129C, strain trk1, stronger effect = lower value 0.916 | locus YJL164C, strain tpk1, stronger effect = lower value 0.922 | locus YJL166W, strain qcr8, stronger effect = lower value 0.926 | locus YKL160W, strain elf1, stronger effect = lower value 0.921 | locus YKR026C, strain gcn3, stronger effect = lower value 0.952 | locus YKR091W, strain srl3, stronger effect = lower value 0.98 | locus YLL026W, stronger effect = lower value 0.937 | locus YLL041C, strain sdh2, stronger effect = lower value 0.981 | locus YLR027C, strain aat2, stronger effect = lower value 0.933 | locus YLR258W, strain gsy2, stronger effect = lower value 0.932 | locus YLR262C, strain YPT6 (second series), stronger effect = lower value 0.973 | locus YLR320W, strain mms22, stronger effect = lower value 0.899 | locus YLR342W, strain FKS1, stronger effect = lower value 0.94 | locus YLR384C, strain iki3, stronger effect = lower value 0.959 | locus YML120C, strain ndi1, stronger effect = lower value 0.93 | locus YMR058W, strain fet3, stronger effect = lower value 0.909 | locus YMR129W, stronger effect = lower value 0.946 | locus YMR205C, strain PFK2, stronger effect = lower value 0.946 | locus YNL071W, strain lat1, stronger effect = lower value 0.939 | locus YNL209W, strain ssb2, stronger effect = lower value 0.939 | locus YNL248C, strain rpa49, stronger effect = lower value 1.02 | locus YNL322C, strain KRE1 (second series), stronger effect = lower value 0.977 | locus YNR049C, strain mso1, stronger effect = lower value 0.952 | locus YOR080W, strain dia2, stronger effect = lower value 0.939 | locus YOR106W, strain vam3, stronger effect = lower value 0.877 | locus YOR265W, strain rbl2, stronger effect = lower value 0.95 | locus YOR290C, strain snf2, stronger effect = lower value 0.895 | locus YPL078C, strain atp4, stronger effect = lower value 0.908 | locus YPL106C, strain sse1, stronger effect = lower value 1.11 | locus YPL240C, strain hsp82, stronger effect = lower value 0.971

COc1cc2c(cc1OC)C(C)N(C(=O)c1sc3ccccc3c1Cl)CC2 (stereo not given)
inactive: locus YAR019C, strain CDC15, stronger effect = lower value 0.981 | locus YBL105C, strain PKC1, stronger effect = lower value 0.975 | locus YBR135W, strain CKS1, stronger effect = lower value 0.97 | locus YBR136W, strain MEC1, stronger effect = lower value 0.975 | locus YBR160W, strain CDC28, stronger effect = lower value 0.968 | locus YDL017W, strain CDC7, stronger effect = lower value 0.98 | locus YDL028C, strain MPS1, stronger effect = lower value 0.982 | locus YDL101C, strain DUN1, stronger effect = lower value 0.982 | locus YDL108W, strain KIN28, stronger effect = lower value 0.974 | locus YDL132W, strain cdc53, stronger effect = lower value 0.974 | locus YDL214C, strain PRR2, stronger effect = lower value 0.928 | locus YDR052C, strain DBF4, stronger effect = lower value 0.989 | locus YDR054C, strain cdc34, stronger effect = lower value 0.972 | locus YDR226W, strain ADK1, stronger effect = lower value 0.975 | locus YDR477W, strain SNF1, stronger effect = lower value 0.934 | locus YER123W, strain YCK3, stronger effect = lower value 0.9 | locus YER133W, strain GLC7, stronger effect = lower value 0.936 | locus YFL009W, strain cdc4, stronger effect = lower value 0.972 | locus YFL029C, strain CAK1, stronger effect = lower value 0.968 | locus YFR003C, strain YPI1, stronger effect = lower value 0.978 | locus YFR019W, strain FAB1, stronger effect = lower value 0.943 | locus YFR028C, strain CDC14, stronger effect = lower value 0.977 | locus YGR040W, strain KSS1, stronger effect = lower value 0.899 | locus YGR052W, strain FMP48, stronger effect = lower value 0.981 | locus YGR092W, strain DBF2, stronger effect = lower value 0.921 | locus YHR030C, strain SLT2, stronger effect = lower value 0.93 | locus YHR079C, strain IRE1, stronger effect = lower value 0.933 | locus YHR082C, strain KSP1, stronger effect = lower value 0.958 | locus YHR205W, strain SCH9, stronger effect = lower value 0.976 | locus YIL147C, strain SLN1, stronger effect = lower value 0.984 | locus YJL095W, strain BCK1, stronger effect = lower value 0.947 | locus YJL128C, strain PBS2, stronger effect = lower value 0.955 | locus YJL157C, strain FAR1, stronger effect = lower value 0.912 | locus YJR016C, strain ILV3, stronger effect = lower value 0.97 | locus YJR066W, strain TOR1 (second series), stronger effect = lower value 0.891 | locus YJR066W, strain TOR1, stronger effect = lower value 0.983 | locus YKL048C, strain ELM1, stronger effect = lower value 0.928 | locus YKL067W, strain YNK1, stronger effect = lower value 0.943 | locus YKL101W, strain HSL1, stronger effect = lower value 0.897 | locus YKL193C, strain SDS22, stronger effect = lower value 0.981 | locus YKL203C, strain TOR2, stronger effect = lower value 0.959 | locus YLR113W, strain HOG1, stronger effect = lower value 0.865 | locus YLR133W, strain CKI1, stronger effect = lower value 0.916 | locus YLR403W, strain SFP1, stronger effect = lower value 0.906 | locus YML070W, strain DAK1, stronger effect = lower value 0.912 | locus YMR001C, strain CDC5, stronger effect = lower value 0.975 | locus YMR205C, strain PFK2 (second series), stronger effect = lower value 0.948 | locus YMR277W, strain FCP1, stronger effect = lower value 0.978 | locus YNL006W, strain LST8, stronger effect = lower value 0.99 | locus YNL020C, strain ARK1, stronger effect = lower value 0.922 | locus YNL161W, strain CBK1, stronger effect = lower value 0.97 | locus YNL183C, strain NPR1, stronger effect = lower value 0.948 | locus YNL207W, strain RIO2, stronger effect = lower value 0.978 | locus YNL222W, strain SSU72, stronger effect = lower value 0.966 | locus YNL307C, strain MCK1 (second series), stronger effect = lower value 0.911 | locus YOL078W, strain AVO1, stronger effect = lower value 0.972 | locus YOL136C, strain PFK27, stronger effect = lower value 0.906 | locus YOR061W, strain CKA2, stronger effect = lower value 0.914 | locus YOR119C, strain RIO1, stronger effect = lower value 0.982 | locus YOR231W, strain MKK1, stronger effect = lower value 0.891 | locus YOR329C, strain SCD5, stronger effect = lower value 0.978 | locus YPL031C, strain PHO85, stronger effect = lower value 0.927 | locus YPL153C, strain RAD53, stronger effect = lower value 0.905 | locus YPL204W, strain HRR25, stronger effect = lower value 0.905 | locus YPL209C, strain IPL1, stronger effect = lower value 0.968 | locus YPL256C, strain CLN2, stronger effect = lower value 0.894 | locus YPR025C, strain CCL1, stronger effect = lower value 0.976 | locus YPR106W, strain ISR1, stronger effect = lower value 0.963 | locus YPR111W, strain DBF20, stronger effect = lower value 0.949 | strain NNK1, stronger effect = lower value 0.972 | strain TSCII, stronger effect = lower value 0.969
